Measurements taken from the supplement of paper PMC10849652.
The full data set covers some 7,900 targets. This sample favours those with a hit. About 0.6% of all pairs of compound and target were hits.

How the values were obtained:
Assay in all cases: log2 fold change, soluble protein after heating vs DMSO (PISA); higher = thermal stabilisation; K562 cells, 10 uM, 30 min; active = over 0.2 and 3.5 SD of the protein, either way, in both replicates (recomputed)
[1] = compound: C1=CC=C(C=C1)[C@H](COC2=CC3=C(C=C2)NC(=O)N3)NC(=O)C4=CC=CN(C4=O)CC5=CC(=C(C=C5)F)F
Procedure, shortened: (§1)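 K562 cells at 2×10^6 cells/mL were given 10 μM compound for 30 min. Aliquots then went through 3 min of heating across 48°C-58°C, were pooled, and were extracted in PBS with 0.5% NP-40 at 4°C, and the supernatant after 21,000xg for 90 min was quantified by TMTpro 16plex LC-MS/MS with channel sums equalised. Thermal stability relative to control samples, from duplicates, is given as log2 fold change.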

[2] = compound: CC1=C(SC2=C1C(=N[C@H](C3=NN=C(N32)C)CC(=O)N)C4=CC=C(C=C4)Cl)C
Procedure, shortened: as §1

[3] = compound: CC1=C2C(=CC=C1)N=C(N(C2=O)C3=CC=CC=C3C)CN4C=NC5=C(N=CN=C54)N
Procedure, shortened: as §1

[4] = compound: Cc1sc2c(c1C)C(c1ccc(Cl)cc1)=N[C@@H](CC(=O)OC(C)(C)C)c1nnc(C)n1-2
Procedure, shortened: as §1

[5] = compound: c1ccc([C@@H]2C[C@H]2NC2CCNCC2)cc1
Procedure, shortened: as §1

Measured: log2 fold change

SP100 isoform 4 (UniProt P23497)
inactive: [1] -0.006 | [2] -0.015 | [3] -0.047 | [4] 0 | [5] 0.024

SLC29A3 (UniProt Q9BZD2)
UniProt Q9BZD2, sequence (Q9BZD2 whole entry, looked up): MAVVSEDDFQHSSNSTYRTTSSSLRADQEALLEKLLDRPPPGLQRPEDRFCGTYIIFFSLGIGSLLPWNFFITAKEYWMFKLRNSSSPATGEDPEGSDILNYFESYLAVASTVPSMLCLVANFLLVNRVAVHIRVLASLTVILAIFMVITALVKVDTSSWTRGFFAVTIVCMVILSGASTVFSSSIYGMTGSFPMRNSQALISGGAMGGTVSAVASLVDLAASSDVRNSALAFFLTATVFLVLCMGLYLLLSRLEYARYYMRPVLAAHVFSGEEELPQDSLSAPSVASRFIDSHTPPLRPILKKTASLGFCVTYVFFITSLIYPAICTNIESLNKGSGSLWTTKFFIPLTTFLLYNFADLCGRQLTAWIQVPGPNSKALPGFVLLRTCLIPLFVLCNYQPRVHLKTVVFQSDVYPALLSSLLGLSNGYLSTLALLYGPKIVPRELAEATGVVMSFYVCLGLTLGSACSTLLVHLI
inactive: [1] 0.036 | [2] 0.033 | [3] 0.044 | [4] -0.352 | [5] 0.139

SRCAP (UniProt Q6ZRS2)
UniProt Q6ZRS2, sequence (Q6ZRS2 whole entry, looked up): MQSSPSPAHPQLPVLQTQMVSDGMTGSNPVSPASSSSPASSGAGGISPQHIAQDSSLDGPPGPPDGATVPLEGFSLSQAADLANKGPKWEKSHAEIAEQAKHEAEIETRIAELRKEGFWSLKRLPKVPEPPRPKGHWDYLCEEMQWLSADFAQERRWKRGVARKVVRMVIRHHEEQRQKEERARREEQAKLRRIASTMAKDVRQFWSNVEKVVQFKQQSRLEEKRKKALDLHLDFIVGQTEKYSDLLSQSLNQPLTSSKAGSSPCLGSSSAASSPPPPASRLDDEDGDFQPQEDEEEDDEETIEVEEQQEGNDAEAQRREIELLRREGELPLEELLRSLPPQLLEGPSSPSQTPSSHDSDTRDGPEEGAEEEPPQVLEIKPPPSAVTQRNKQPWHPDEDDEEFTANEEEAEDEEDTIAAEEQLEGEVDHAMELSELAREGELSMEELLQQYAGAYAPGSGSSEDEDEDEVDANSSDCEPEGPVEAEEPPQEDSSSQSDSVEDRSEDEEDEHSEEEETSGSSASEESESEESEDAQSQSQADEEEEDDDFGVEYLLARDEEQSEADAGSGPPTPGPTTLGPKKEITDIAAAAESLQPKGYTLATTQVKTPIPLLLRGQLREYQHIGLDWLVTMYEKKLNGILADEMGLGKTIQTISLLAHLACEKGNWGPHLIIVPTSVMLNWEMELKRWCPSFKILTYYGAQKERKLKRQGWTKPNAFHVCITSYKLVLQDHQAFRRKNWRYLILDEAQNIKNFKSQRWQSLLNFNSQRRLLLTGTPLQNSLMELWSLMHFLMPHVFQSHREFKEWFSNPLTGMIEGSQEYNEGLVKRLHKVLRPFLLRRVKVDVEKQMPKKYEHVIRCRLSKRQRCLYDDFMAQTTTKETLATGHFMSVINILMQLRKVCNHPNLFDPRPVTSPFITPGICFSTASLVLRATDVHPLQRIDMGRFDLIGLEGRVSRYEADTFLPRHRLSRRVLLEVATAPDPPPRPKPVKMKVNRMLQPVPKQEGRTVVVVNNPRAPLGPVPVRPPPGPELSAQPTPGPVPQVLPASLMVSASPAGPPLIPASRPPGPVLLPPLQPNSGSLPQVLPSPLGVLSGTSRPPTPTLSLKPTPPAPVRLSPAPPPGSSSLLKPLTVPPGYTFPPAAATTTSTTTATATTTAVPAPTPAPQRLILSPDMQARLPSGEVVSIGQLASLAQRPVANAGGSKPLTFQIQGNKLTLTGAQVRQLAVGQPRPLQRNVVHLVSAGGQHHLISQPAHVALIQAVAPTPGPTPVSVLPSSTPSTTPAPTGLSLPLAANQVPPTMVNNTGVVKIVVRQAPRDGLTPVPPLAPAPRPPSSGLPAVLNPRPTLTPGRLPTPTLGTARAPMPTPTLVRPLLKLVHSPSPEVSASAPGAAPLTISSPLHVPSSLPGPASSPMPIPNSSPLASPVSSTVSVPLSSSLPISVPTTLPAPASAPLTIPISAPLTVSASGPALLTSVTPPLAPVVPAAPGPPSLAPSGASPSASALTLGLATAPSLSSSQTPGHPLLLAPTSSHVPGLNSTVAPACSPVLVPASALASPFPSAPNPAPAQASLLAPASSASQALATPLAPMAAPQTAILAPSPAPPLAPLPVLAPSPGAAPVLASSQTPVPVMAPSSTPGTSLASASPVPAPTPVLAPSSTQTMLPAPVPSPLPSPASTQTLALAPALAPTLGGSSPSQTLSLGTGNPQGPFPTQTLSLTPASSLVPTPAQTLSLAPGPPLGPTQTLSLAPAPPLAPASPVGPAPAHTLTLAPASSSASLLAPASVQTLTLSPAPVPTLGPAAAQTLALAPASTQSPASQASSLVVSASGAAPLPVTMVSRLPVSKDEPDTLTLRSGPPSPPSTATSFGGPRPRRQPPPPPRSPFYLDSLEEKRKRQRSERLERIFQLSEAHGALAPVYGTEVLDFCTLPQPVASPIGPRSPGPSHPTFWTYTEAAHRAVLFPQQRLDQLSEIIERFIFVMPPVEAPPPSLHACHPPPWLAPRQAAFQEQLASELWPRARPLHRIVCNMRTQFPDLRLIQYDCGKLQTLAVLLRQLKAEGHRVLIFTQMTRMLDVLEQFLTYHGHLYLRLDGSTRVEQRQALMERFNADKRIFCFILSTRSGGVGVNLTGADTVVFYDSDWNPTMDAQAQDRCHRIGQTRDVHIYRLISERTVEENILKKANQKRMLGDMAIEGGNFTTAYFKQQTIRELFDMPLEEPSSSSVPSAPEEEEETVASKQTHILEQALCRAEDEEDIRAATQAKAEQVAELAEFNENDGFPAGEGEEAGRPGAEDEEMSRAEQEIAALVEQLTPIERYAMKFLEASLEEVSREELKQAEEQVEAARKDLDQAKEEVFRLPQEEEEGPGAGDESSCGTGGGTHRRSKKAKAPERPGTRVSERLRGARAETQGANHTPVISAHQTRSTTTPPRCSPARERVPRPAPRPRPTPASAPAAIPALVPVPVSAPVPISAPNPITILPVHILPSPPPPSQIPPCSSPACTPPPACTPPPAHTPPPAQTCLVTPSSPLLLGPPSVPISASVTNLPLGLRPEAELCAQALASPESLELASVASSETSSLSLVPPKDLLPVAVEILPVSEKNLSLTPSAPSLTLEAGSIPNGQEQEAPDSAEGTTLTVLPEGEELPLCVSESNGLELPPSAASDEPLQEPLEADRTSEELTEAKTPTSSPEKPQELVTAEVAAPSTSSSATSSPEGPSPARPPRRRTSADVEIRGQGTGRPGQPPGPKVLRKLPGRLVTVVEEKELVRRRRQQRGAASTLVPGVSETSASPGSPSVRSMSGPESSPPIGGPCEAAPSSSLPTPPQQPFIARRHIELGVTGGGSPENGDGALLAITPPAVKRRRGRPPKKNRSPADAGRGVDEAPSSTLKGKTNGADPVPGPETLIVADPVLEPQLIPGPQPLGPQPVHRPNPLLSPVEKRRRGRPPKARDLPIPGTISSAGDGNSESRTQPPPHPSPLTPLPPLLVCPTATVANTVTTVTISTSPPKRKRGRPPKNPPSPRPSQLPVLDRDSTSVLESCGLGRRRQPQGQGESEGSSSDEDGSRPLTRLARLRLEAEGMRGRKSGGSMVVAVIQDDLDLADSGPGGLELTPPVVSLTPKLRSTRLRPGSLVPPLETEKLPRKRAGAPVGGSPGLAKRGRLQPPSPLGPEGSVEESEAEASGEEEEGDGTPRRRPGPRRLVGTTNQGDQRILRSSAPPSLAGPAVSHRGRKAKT
inactive: [1] 0.074 | [2] 0.013 | [3] 0.101 | [4] -0.005 | [5] -0.136

TAX1BP1 (UniProt Q86VP1)
UniProt Q86VP1, sequence (Q86VP1 whole entry, looked up): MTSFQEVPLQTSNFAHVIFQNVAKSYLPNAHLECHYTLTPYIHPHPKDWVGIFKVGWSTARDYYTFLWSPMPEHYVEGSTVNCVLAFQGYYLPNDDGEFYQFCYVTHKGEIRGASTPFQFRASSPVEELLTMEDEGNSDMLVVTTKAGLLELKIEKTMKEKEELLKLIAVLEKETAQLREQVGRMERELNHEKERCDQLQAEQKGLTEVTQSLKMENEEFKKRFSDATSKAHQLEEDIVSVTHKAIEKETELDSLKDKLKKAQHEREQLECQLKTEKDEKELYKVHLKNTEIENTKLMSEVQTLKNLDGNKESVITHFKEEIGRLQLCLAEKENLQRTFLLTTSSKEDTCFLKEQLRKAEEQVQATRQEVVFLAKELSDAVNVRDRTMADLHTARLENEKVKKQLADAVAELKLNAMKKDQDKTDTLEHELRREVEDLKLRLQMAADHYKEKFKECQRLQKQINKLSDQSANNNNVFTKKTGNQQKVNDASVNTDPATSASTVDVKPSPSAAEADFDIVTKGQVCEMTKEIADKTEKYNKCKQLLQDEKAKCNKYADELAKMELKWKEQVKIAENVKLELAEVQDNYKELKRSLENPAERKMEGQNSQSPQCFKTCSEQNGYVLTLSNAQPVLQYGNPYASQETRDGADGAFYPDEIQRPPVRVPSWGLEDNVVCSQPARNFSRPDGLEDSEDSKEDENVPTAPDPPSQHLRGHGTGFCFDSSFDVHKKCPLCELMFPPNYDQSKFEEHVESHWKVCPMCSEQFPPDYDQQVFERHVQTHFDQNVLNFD
inactive: [1] -0.008 | [2] 0.09 | [3] 0.042 | [4] 0.029 | [5] -0.007

SURF1 (UniProt Q15526)
inactive: [1] -0.015 | [2] -0.018 | [3] 0.15 | [4] -0.101 | [5] 0.063

SRP68 (UniProt Q9UHB9)
UniProt Q9UHB9, sequence (Q9UHB9 whole entry, looked up): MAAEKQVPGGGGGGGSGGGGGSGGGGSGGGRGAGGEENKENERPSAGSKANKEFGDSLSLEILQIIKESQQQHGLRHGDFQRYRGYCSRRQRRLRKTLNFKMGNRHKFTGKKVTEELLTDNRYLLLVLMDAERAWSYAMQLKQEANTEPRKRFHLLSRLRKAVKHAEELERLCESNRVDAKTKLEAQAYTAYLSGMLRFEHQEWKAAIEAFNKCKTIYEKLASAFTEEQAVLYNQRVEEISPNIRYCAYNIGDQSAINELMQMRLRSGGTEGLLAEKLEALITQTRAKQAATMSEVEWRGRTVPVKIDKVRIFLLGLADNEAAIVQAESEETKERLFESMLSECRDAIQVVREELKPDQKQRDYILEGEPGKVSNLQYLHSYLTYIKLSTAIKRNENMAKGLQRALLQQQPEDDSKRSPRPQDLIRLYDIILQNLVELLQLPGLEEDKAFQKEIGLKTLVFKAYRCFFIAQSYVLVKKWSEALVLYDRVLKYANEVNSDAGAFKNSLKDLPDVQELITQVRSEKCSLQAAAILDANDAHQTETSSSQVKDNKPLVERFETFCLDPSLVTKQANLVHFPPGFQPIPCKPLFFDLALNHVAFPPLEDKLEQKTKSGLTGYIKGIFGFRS
inactive: [1] -0.041 | [2] 0.022 | [3] 0.039 | [4] 0.092 | [5] -0.029

TFB2M (UniProt Q9H5Q4)
inactive: [1] -0.019 | [2] 0.035 | [3] 0.103 | [4] -0.019 | [5] -0.022

SMARCA5 (UniProt O60264)
inactive: [1] -0.168 | [2] 0.063 | [3] 0.105 | [4] -0.026 | [5] -0.006
